Compounds without any hit were thinned out: in the full panel of roughly 83,000, 20% have a hit.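 Growth was measured after 48 h exposure to one concentration of compound in 96-well plates. Values under 10 count as active.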 Values without a mark were called inactive. The source made the active and inactive calls.
Columns and labels:
Assay in all cases: NCI-60 one-dose screen, 48 h (100 = growth as untreated, 0 = no growth, -100 = all killed)
Settings in all cases: 10 µM unless noted
[1] = tested on: NCI-H23 lung
[2] = tested on: NCI-H226 lung
[3] = tested on: NCI-H322M lung
[4] = tested on: HOP-62 NSCLC
[5] = tested on: NCI-H460 lung
[6] = tested on: HOP-92 NSCLC
[7] = tested on: NCI-H522 lung
[8] = tested on: A549/ATCC NSCLC
[9] = tested on: 786-0 renal
[10] = tested on: COLO 205 colon

SMILES	growth [1]	growth [2]	growth [3]	growth [4]	growth [5]	growth [6]	growth [7]	growth [8]	growth [9]	growth [10]
CCCCCCNC(=O)Oc1ccc(/C(=C(\C)c2ccc(OC)cc2)c2ccc(OCCN3CCCCC3)cc2)cc1	64.6%	95.6%	90.3%	72%	52.7%	67.6%	72.7%	61.7%	41.7%	16.3%
COc1cc(C)c(Cc2cnc(N)nc2N)cc1OC	101%	93.9%	103%	97.1%	111%	88.9%	95.9%	103%	103%	117%
CNCCCNc1nc2ccccc2c2c(=O)c3cc(F)ccc3sc12	70.1%	81.7%	55.9%	47.9%	-52.9% (active)	28.9%	24.8%	37.9%	61.5%	-47.8% (active)
COc1ccc(C2CC(c3ccc(Nc4ccnc5cc(Cl)ccc45)cc3)=NN2C=O)cc1 (stereo not given)	76.9%	90.5%	103%	90.7%	80.2%	48.3%	67.3%	64.3%	70.5%	89.4%
CCN(CC)CCNC(=O)c1cn2ncnc(Oc3ccc(NC(=O)Nc4ccc(Cl)c(C(F)(F)F)c4)cc3)c2c1C	-83.6% (active)	6% (active)	4.06% (active)	-78.5% (active)	-74.4% (active)	-39.1% (active)	-63% (active)	-85.2% (active)	-89.9% (active)	-73.4% (active)
O=c1c2cc(F)ccc2sc2c(NCCO)nc3ccccc3c12	95.6%	103%	99.7%	105%	112%	110%	91.1%	101%	104%	114%
CCc1ccc(Oc2c(-c3ccc(OCCc4cccc(C(F)(F)F)c4)cc3O)n[nH]c2C(F)(F)F)cc1	4.8% (active)	52.9%	76.7%	76.6%	2.53% (active)	-5.8% (active)	-20.5% (active)	55.9%	91.2%	100%
COc1ccc(-c2nnc(COc3ccc(Cl)cc3Cl)o2)cc1OC	56.3%	32.8%	16.8%	-1.03% (active)	-4.77% (active)	-32.4% (active)	19.4%	9.7% (active)	-70.8% (active)	58.5%
Cc1ccc(-c2nc(N3CCN(C(=O)Nc4ccc(Cl)c(C(F)(F)F)c4)CC3)c3ccccc3n2)cc1	78.1%	78.7%	64.3%	79.2%	81.1%	82%	69.9%	64%	81.3%	89.6%
COc1cc(C(=O)c2cnc(-c3c[nH]c4cccc(C)c34)[nH]2)cc(OC)c1OC	24%	57%	40.3%	36.2%	3.6% (active)	5.73% (active)	-4.91% (active)	20.4%	10.4%	-29.3% (active)
CN1C(=O)CNC(=O)[C@H](NC(=O)c2nc3ccccc3cc2O)CSSC[C@H]1C(=O)NCCc1nc2ccccc2cc1O	64.1%	83.8%	62.9%	82.1%	8.06% (active)	128%	42.9%	38.8%	112%	1.34% (active)
C=C1C(=O)O[C@H]2[C@H]1CC/C(COC(=O)NCCOCCOCC(=O)Nc1ccc(OC)c(C(N)=O)c1O)=C\CC[C@@]1(C)O[C@@H]21	78.5%	89.8%	96.9%	84%	95.8%	24.2%	-11% (active)	84.1%	62.1%	8% (active)
Nc1nn(C(=O)Nc2ccc(Cc3ccccc3)cc2)c2ccc(Cl)cc12	70.1%	63.5%	65.9%	67.8%	28.9%	99.8%	73.1%	38.3%	64%	34.9%
COc1cc(/C=N/NC(=O)c2ccc(C)nc2)cc(OC)c1OC	102%	85.1%	90.5%	105%	103%	90.5%	91.7%	90.9%	34%	108%
CCOC(=O)/C=C1\S/C(=N\Nc2ccc([N+](=O)[O-])cc2[N+](=O)[O-])N(Cc2ccccc2)C1=O	76.8%	93.1%	97.9%	103%	93.1%	71.5%	68.6%	93.2%	91.2%	99.1%
N#C/C(=C\c1cccc2cnccc12)n1nnc2cccc(F)c21	27.7%	62.6%	89.9%	53.2%	35.5%	-25% (active)	18.3%	86.6%	56.4%	34.3%
CCOC(=O)c1cnn2c3ccccc3n(S(=O)(=O)c3ccc(OC)cc3)c12	28.2%	19.9%	53.7%	35%	18.4%	59.9%	20.6%	28.5%	40.5%	-19.4% (active)
O=S(=O)(NCCCNc1cc(-c2c(-c3cccc(O)c3)nc3sccn23)ccn1)c1cccc2ccccc12	39.8%	41.1%	78.8%	67.2%	39.7%	97.3%	51.2%	58.9%	51.2%	35.5%
COc1ccc(-c2nc3sc(-c4ccc(Cl)cc4)cn3n2)cc1	58.5%	50.1%	17.8%	39.6%	-39.3% (active)	21.5%	61%	-30.3% (active)	-75.8% (active)	52.5%
Cc1oc2nc[nH]c(=O)c2c1C(=O)/C=C/c1ccc(Br)cc1	-11.2% (active)	-8.79% (active)	2.39% (active)	12.1%	3.92% (active)	-10.7% (active)	13.9%	9.19% (active)	11.5%	3.83% (active)
N#C/C(=C\c1ccc(F)cc1)n1nc2cccc(F)c2n1	56.7%	97.6%	76.2%	76.3%	39.2%	6.85% (active)	8.28% (active)	78.7%	67.3%	67.1%

SMILES	growth [1]	growth [2]	growth [3]	growth [4]	growth [5]	growth [6]	growth [7]	growth [8]	growth [9]	growth [10]
COc1ccc(-c2[nH]c3ccc(OC)cc3c2/C=C(\C#N)S(=O)(=O)c2ccccc2)cc1	24.9%	72.3%	53.5%	69.1%	4.64% (active)	29.2%	34.5%	23.5%	27.8%	-43.4% (active)
COc1ccc(OC)c(/C=C2\Oc3cc(OCCN4CCC(Cc5ccccc5)CC4)ccc3C2=O)c1	88.1%	91%	94%	94.4%	82.2%	55.2%	86.6%	92%	77.6%	25.3%
CN(C)CCCNc1nc2ccccc2c2c(=O)c3cc(F)ccc3sc12	70.6%	91.5%	71.2%	65%	-1.74% (active)	24%	39.2%	57%	59.3%	-34.1% (active)
O=C(Cc1ccc(F)c(Cl)c1)Nc1cc(C2(C(F)(F)F)CC2)nn1CC1CCCCC1	-2.27% (active)	14.5%	9.83% (active)	-8.44% (active)	3.01% (active)	-14.9% (active)	-28.1% (active)	9.72% (active)	9.17% (active)	-86.2% (active)
c1cc(-c2nnc(SSc3ncnc4nc[nH]c34)o2)ccn1	43%	53.5%	55.9%	52.4%	48.4%	52.9%	6.68% (active)	92.5%	13.8%	67.7%
COc1cc(/C=C/c2ccccc2)cc(OC)c1	86.6%	92%	114%	108%	106%	69.9%	84.1%	95.4%	97.9%	114%
COc1cccc(Oc2ccccc2NC(=O)CNC(=O)c2cccc3ccccc23)c1	31.6% [5 µM]	53.7% [5 µM]	32.6% [5 µM]	35.3% [5 µM]	6.08% [5 µM] (active)	31.6% [5 µM]	-10.3% [5 µM] (active)	26.8% [5 µM]	28.4% [5 µM]	-13.5% [5 µM] (active)
CCCCC1CCCC12NC(=O)NC2=O (stereo not given)	99.3%	88.5%	98.3%	99.3%	117%	93.6%	106%	117%	105%	120%
COc1ccc(NC(=O)n2nc(/C=C\c3ccc(O)c(OC)c3)cc2/C=C\c2ccc(O)c(OC)c2)cc1	43.9%	87.2%	58.1%	32.7%	14.2%	89.1%	-13.5% (active)	27.3%	32.1%	107%
Cc1cc(=O)oc2cc(OC(=O)CN3CCN(C)CC3)ccc12	97.4%	100%	105%	99.3%	102%	88.5%	92.4%	102%	105%	110%
COc1ccc(-c2[nH]ncc2-c2cc3c(c(OC)c2)OCC(=O)N3)cc1	30%	61.8%	43%	27.2%	5.89% (active)	63%	-47.2% (active)	35.2%	27%	-24.9% (active)
COc1ccc(/C=C/c2c(C(=O)/C=C/c3ccc(Cl)cc3)c(C)nc3ccccc23)cc1	35.8%	12.4%	68.6%	22.7%	0.257% (active)	70.2%	23.6%	84.1%	14.3%	58.4%
CC(=O)OC[C@H]1OC(Sc2sc(C(=O)c3ccc(Br)cc3)c(N)c2-c2nc3ccccc3s2)[C@H](OC(C)=O)[C@@H](OC(C)=O)[C@H]1OC(C)=O (stereo not given in full)	88.4%	65.6%	91.8%	91.1%	107%	98.3%	94.1%	92.2%	94.4%	108%
CCOc1cccc(NC2=C(Br)C(=O)C(C)=C(C)C2=O)c1	67.5%	72%	96.2%	83.6%	100%	-8.14% (active)	80.5%	103%	104%	123%
O=C1COCCN1c1ccc(NCc2cn(C(=O)c3ccc(Cl)cc3)c3ccccc23)cc1	54.5%	-61.1% (active)	95.1%	60.2%	14.9%	58.2%	65.6%	46.9%	65.8%	29.3%
CCCCOc1ccc(/C=N/NC(N)=S)cc1	87.6%	68.9%	94.9%	116%	96.5%	68.2%	8.46% (active)	91.4%	68.3%	85%
COc1ccc(-c2cc3c4c(nc5ccccc5c4c2)CC(c2cc(OC)c(OC)c(OC)c2)O3)cc1 (stereo not given)	54.2%	-12.5% (active)	54.2%	34.7%	12.8%	-7.6% (active)	55.6%	64.7%	-56.1% (active)	67.5%
COc1nc2ccc(C)cc2cc1-c1nc2c(cnn2-c2ccccc2)c(=O)[nH]1	80.5%	92%	95.9%	70.9%	80.3%	78.9%	56.5%	84.3%	95.3%	86.3%
O=c1c2cc(F)ccc2sc2c(NCCCNCCO)nc3ccccc3c12	66.9%	80.8%	50%	46.5%	-71.3% (active)	3.78% (active)	20.4%	33.9%	51.9%	-56.4% (active)
Cc1ccc(S(=O)(=O)N/N=C/C2(c3ccccc3)CC2)cc1	101%	113%	111%	99%	95.1%	90.5%	105%	82%	112%	116%

— PubChem BioAssay (NCI)
